Measurements as given in PubChem BioAssay.
Active and inactive are the calls of the source.

Assay: basal MM1S mitochondrial membrane potential changes, profiling panel, cell-based, JC-1 fluorescence, 24 h, 100 nL compound (AID 1170)
Conditions: higher = more signal
Also: test concentration not given here.

Compound	z-score
O=C1O[C@@H](c2ccccc2)[C@@H](c2ccccc2)N2[C@@H](c3ccc(OCCO)cc3)[C@]3(C(=O)Nc4ccc(C#CC5(O)CCCCCC5)cc43)[C@@H](C(=O)Nc3nc4ccccc4s3)[C@H]12	-0.344
COCCCN1C(=O)[C@@]2(c3ccc([N+](=O)[O-])cc3)CC(=O)N(CC34CC5CC(CC(C5)C3)C4)[C@@H]2c2ccc(CO)cc21	-1.87
O=C1C2C=CC(C(O)c3cccs3)N(Nc3ccc([N+](=O)[O-])cc3)C2C(=O)N1c1ccccc1 (configuration not stated)	-1.46
C=C1C(=O)C=C2CN(C(=O)c3ccccc3)[C@@](Cc3ccc(OC)cc3)(C(=O)OC)[C@@H]12	-1.74
CCOC(=O)C[C@H]1[C@H](OC(=O)c2cc3ccccc3oc2=O)[C@@H](NC(=O)CC(C)C)c2cc(OCCCO)ccc2N1C(=O)Cc1ccc(OC)cc1	0.328
CCOC(=O)C1=CC[C@@H](c2ccccc2)N(S(=O)(=O)c2ccc(C)cc2)[C@H]1c1ccccc1I	-1.16

Assay: A549 lung cancer cell viability effects, profiling panel, resazurin fluorescence, 24 h, PK04 Diversity Set (AID 1171)
Conditions: higher = more signal, called active from +8 up or from −8 down

Compound	z-score
COCCOC(=O)N1C(=O)[C@@]2(c3ccccc31)[C@H](C(=O)N1CCN(c3ncccn3)CC1)[C@H]1C(=O)O[C@H](c3ccccc3)[C@H](c3ccccc3)N1[C@@H]2c1ccccc1OCCO	-0.166 (inactive)
Cc1ccc(C(C)CC(O)C2C=CC3C(=O)N(C)C(=O)C3N2Nc2ccccc2)o1 (configuration not stated)	-0.18 (inactive)
CC1CC/C=C\[C@H]2OC34C=CCN(CCN5CCOCC5)C(=O)[C@H]3N(CCCO)C(=O)[C@@H]4C2C(=O)O1 (some centres not stated)	-0.467 (inactive)
CCCNC(=O)[C@@]1(c2ccc([N+](=O)[O-])cc2)CC(=O)N(C(C)C)[C@@H]1c1ccc(CO)cc1	0.0564 (inactive)
C=C(COC)/C(=C/C[C@H](OC(C)=O)c1ccccc1OCCO)c1cc(C(=O)OC)ccc1OC	-0.0553 (inactive)
CC(C)C(=C=CC[C@H](O)c1ccccc1OCCO)C[C@H](O)COCc1ccccc1	-0.0334 (inactive)
CCCC[C@H]1OB(O)C[C@H]2C1=C(COc1ccccc1)C[C@H]1C(=O)C=CC(=O)[C@H]12	0.121 (inactive)
Cc1ccc(N2C(=O)c3ccccc3[C@](C)(C(=O)NCCCN(C)C)[C@@H]2c2ccc(CO)cc2)nc1	0.31 (inactive)
CCCCC(O)C1C=CC2C(=O)N(c3ccccc3)C(=O)C2N1Nc1ccc([N+](=O)[O-])cc1 (configuration not stated)	0.113 (inactive)
C=CCC(OC(C)=O)[C@@H]1[C@@H](N(Cc2ccc(-c3cccc(C(F)(F)F)c3)o2)C(=O)c2ccc(-c3ccccc3)cc2)c2cc(OCCCO)ccc2N1C(=O)c1ccc2ccccc2c1 (some centres not stated)	0.919 (inactive)
C=C(CCCC)/C(=C/C[C@H](OC(C)=O)c1cccc(OCCO)c1)c1cnc2ccccc2c1	0.395 (inactive)
OCCCC1=CC(c2ccc(CN3CCCC3)cc2)N(Cc2cccc(OC(F)(F)F)c2)CC1 (configuration not stated)	0.194 (inactive)
C=C(COC)C(=O)CC[C@H](OC(=O)c1cccnc1)c1ccc(OCCO)cc1	-0.552 (inactive)
COc1ccc(C(O)C2C=CC3C(=O)N(c4ccccc4)C(=O)C3N2Nc2ccc(C#N)cc2)cc1OCc1ccccc1 (configuration not stated)	0.141 (inactive)
C=CCNC(=O)[C@H]1[C@@H]2C(=O)O[C@@H](c3ccccc3)[C@@H](c3ccccc3)N2[C@@H](c2ccc(OCCO)cc2)[C@]12C(=O)Nc1ccc(C#CC3(O)CCCCCC3)cc12	1.31 (inactive)
CC[C@@H]1C=C(C(=O)O)[C@H](c2ccc(OC)cc2)N1S(=O)(=O)c1ccc(C)cc1	-0.599 (inactive)
O=C1C2C=CC(C(O)C3CCCCC3)N(n3cnnc3)C2C(=O)N1Cc1ccccc1 (configuration not stated)	0.714 (inactive)
[N-]=[N+]=NCc1ccccc1[C@@H]1OC(c2ccc(OCCCO)cc2)=N[C@]1(Cc1ccccc1N=[N+]=[N-])C(=O)O	0.54 (inactive)

Compound	z-score
COC(=O)c1cccc([C@H]2OC(=CC(=O)OC(C)C)C[C@@H](c3cccc(C(=O)OC)c3)O2)c1	-0.0417 (inactive)
CN(C)CCCNC(=O)[C@@]1(Cc2ccccc2I)c2ccccc2C(=O)N(C2CCCCC2)[C@H]1c1ccc(CO)cc1	-6.91 (inactive)
O=C1NC(=O)C2C1C=CC(C(O)c1ccc(B(O)O)cc1)N2Nc1ccc(Cl)cc1Cl (configuration not stated)	-0.616 (inactive)
COC(=O)[C@@]1(Cc2ccccc2)[C@H]2c3cc(C(=O)N(C)C)n(CCO)c3C[C@H]2CN1C(=O)c1ccccc1	-0.723 (inactive)
C=C(CCCC)C(=O)CC[C@H](OC(=O)c1ccccc1-c1ccccc1C(=O)O)c1ccc(OCCO)cc1	0.52 (inactive)
O=C1OCCC=C[C@H]2OC34C=CCN(c5ccc6ccccc6c5)C(=O)[C@H]3N(CCO)C(=O)[C@@H]4C12 (some centres not stated)	-0.751 (inactive)
COc1cc(CO)cc(I)c1O[C@H]1C=C(C(=O)NCCO)C[C@@H]2O[C@H]12	-1.41 (inactive)
COCCOC(=O)N1C(=O)[C@@]2(c3cc(C#CCC(C(=O)OC)C(=O)OC)ccc31)[C@H](C(=O)Nc1nc3ccccc3s1)[C@H]1C(=O)O[C@H](c3ccccc3)[C@H](c3ccccc3)N1[C@@H]2c1ccc(OCCO)cc1	1.42 (inactive)
CC(C)C[C@H]1NC(=O)C([C@@H](C)OCc2ccccc2)NC(=O)[C@@]23C(=O)N[C@@H](Cc4ccccc4)C2[C@H](C)[C@@]2(C)O[C@H]2C3/C=C/C/C=C\CNC1=O (some centres not stated)	0.154 (inactive)
C=C(COC)/C(=C/C[C@@H](OC(C)=O)c1ccccc1OCCO)c1cnc2ccccc2c1	-1.69 (inactive)
COc1ccc([Si](C)(C)[C@@H]2[C@@H](CC(=O)N3CCC[C@H]3CO)O[C@]3(C(=O)N(Cc4ccc(N5CCOC5=O)cc4)c4ccccc43)[C@H]2C)cc1	-1.77 (inactive)
COC(=O)[C@@]1(Cc2ccccc2)[C@H]2c3cc(C(=O)N(C)C)n(CCSC(=N)N)c3C[C@H]2CN1C(=O)c1ccccc1	-0.541 (inactive)
O=C1O[C@@H](c2ccccc2)[C@@H](c2ccccc2)N2[C@@H](c3ccc(OCCO)cc3)[C@]3(C(=O)Nc4ccc(C#CC5(O)CCCCCC5)cc43)[C@@H](C(=O)Nc3nc4ccccc4s3)[C@H]12	0.524 (inactive)
COCCCN1C(=O)[C@@]2(c3ccc([N+](=O)[O-])cc3)CC(=O)N(CC34CC5CC(CC(C5)C3)C4)[C@@H]2c2ccc(CO)cc21	-1.25 (inactive)
O=C1C2C=CC(C(O)c3cccs3)N(Nc3ccc([N+](=O)[O-])cc3)C2C(=O)N1c1ccccc1 (configuration not stated)	0.644 (inactive)
C=C1C(=O)C=C2CN(C(=O)c3ccccc3)[C@@](Cc3ccc(OC)cc3)(C(=O)OC)[C@@H]12	-0.701 (inactive)
CCOC(=O)C[C@H]1[C@H](OC(=O)c2cc3ccccc3oc2=O)[C@@H](NC(=O)CC(C)C)c2cc(OCCCO)ccc2N1C(=O)Cc1ccc(OC)cc1	-0.546 (inactive)
CCOC(=O)C1=CC[C@@H](c2ccccc2)N(S(=O)(=O)c2ccc(C)cc2)[C@H]1c1ccccc1I	0.998 (inactive)
